Data reported in PubChem BioAssay AID1159580 (chemical genetic matrix, 2015).
Screen size: about 5,500 compounds; about 2,000 (36%) were called active. Another 18% or so got no clear call; they are omitted. Cut-off read from the data, not from the text of the source: active = normalized growth mostly below about 0.91 (no sharp cut-off); inconclusive = no clear call, values can overlap the other calls; inactive = mostly above about 0.92. Some of the results follow.

Assay: chemical genetic growth profiling, strain panel (AID 1159580);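 note: tested at 20 µM; growth read once vehicle control cultures reached saturation at 30 °C; 1 = growth at the plate median or of vehicle wells; lower values mean less growth of the strain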
Conditions: S. cerevisiae deletion strains, growth OD

Measured: normalized growth

N[C@H](CO)Cc1ccccc1
inactive: locus YAL021C, strain ccr4, hits give low values 1.01 | locus YAL026C, strain drs2, hits give low values 1.02 | locus YAL030W, strain snc1, hits give low values 1.03 | locus YBL061C, strain skt5, hits give low values 1.03 | locus YBR009C, strain hhf1, hits give low values 1.03 | locus YBR023C, strain chs3, hits give low values 1.02 | locus YBR171W, strain sec66, hits give low values 1.02 | locus YBR231C, strain swc5, hits give low values 1.02 | locus YBR279W, strain paf1, hits give low values 1.01 | locus YCL011C, strain gbp2, hits give low values 1.01 | locus YCL016C, strain dcc1, hits give low values 0.998 | locus YCL061C, strain MRC1, hits give low values 1.02 | locus YCL069W, strain vba3, hits give low values 1.02 | locus YCR088W, strain abp1, hits give low values 1.01 | locus YDL005C, strain med2, hits give low values 1.01 | locus YDL040C, strain nat1, hits give low values 1.02 | locus YDR001C, strain nth1, hits give low values 1.02 | locus YDR069C, strain doa4, hits give low values 1.04 | locus YDR137W, strain rgp1, hits give low values 1.01 | locus YDR159W, strain sac3, hits give low values 1.06 | locus YDR195W, strain ref2 1.02 | locus YDR297W, strain sur2, hits give low values 1.05 | locus YDR334W, strain swr1, hits give low values 1.02 | locus YDR335W, strain msn5, hits give low values 1.01 | locus YDR392W, strain spt3, hits give low values 0.927 | locus YEL003W, strain gim4, hits give low values 1.03 | locus YEL037C, strain rad23, hits give low values 1.01 | locus YEL061C, strain CIN8 (second series), hits give low values 1.02 | locus YER015W, strain faa2, hits give low values 1.03 | locus YER016W, strain bim1, hits give low values 1.03 | locus YER111C, strain swi4, hits give low values 1.02 | locus YER155C, strain BEM2 (second series), hits give low values 1.02 | locus YFR010W, strain ubp6, hits give low values 1.04 | locus YGL167C, strain pmr1, hits give low values 1.02 | locus YGL173C, strain kem1, hits give low values 1.03 | locus YGL227W, strain vid30, hits give low values 1.03 | locus YGL240W, strain doc1, hits give low values 1.02 | locus YGL253W, strain hxk2, hits give low values 1.03 | locus YHR013C, strain ard1, hits give low values 1.03 | locus YHR027C, strain rpn1, hits give low values 1.02 | locus YHR030C, strain SLT2, hits give low values 1.07 | locus YHR079C, strain IRE1, hits give low values 1.05 | locus YHR142W, strain chs7, hits give low values 1.03 | locus YJL092W, strain hpr5, hits give low values 1.02 | locus YJL095W, strain BCK1 (second series), hits give low values 1.02 | locus YJL095W, strain BCK1, hits give low values 1.06 | locus YJL115W, strain asf1, hits give low values 1.01 | locus YJL129C, strain trk1, hits give low values 1.03 | locus YJL154C, strain vps35, hits give low values 1.02 | locus YJL164C, strain tpk1, hits give low values 0.994 | locus YJL166W, strain qcr8, hits give low values 1.02 | locus YJL187C, strain SWE1, hits give low values 1.01 | locus YJR066W, strain TOR1, hits give low values 0.974 | locus YKL160W, strain elf1, hits give low values 0.996 | locus YKR026C, strain gcn3, hits give low values 1.02 | locus YKR091W, strain srl3, hits give low values 1.01 | locus YLL001W, strain dnm1, hits give low values 1.01 | locus YLL026W, hits give low values 1.02 | locus YLL041C, strain sdh2, hits give low values 1.01 | locus YLR027C, strain aat2, hits give low values 1.01 | locus YLR113W, strain HOG1, hits give low values 1.05 | locus YLR221C, strain rsa3, hits give low values 1.03 | locus YLR258W, strain gsy2, hits give low values 1.05 | locus YLR262C, strain YPT6 (second series), hits give low values 1.02 | locus YLR320W, strain mms22, hits give low values 1.03 | locus YLR342W, strain FKS1, hits give low values 1.03 | locus YLR357W, strain rsc2, hits give low values 1.05 | locus YLR370C, strain arc18, hits give low values 1.04 | locus YLR384C, strain iki3, hits give low values 1 | locus YML120C, strain ndi1, hits give low values 1.01 | locus YMR058W, strain fet3, hits give low values 1.02 | locus YMR125W, strain sto1, hits give low values 1.01 | locus YMR129W, hits give low values 1.01 | locus YMR205C, strain PFK2, hits give low values 1.02 | locus YMR231W, strain pep5, hits give low values 1.02 | locus YNL071W, strain lat1, hits give low values 1.02 | locus YNL183C, strain NPR1, hits give low values 0.974 | locus YNL209W, strain ssb2, hits give low values 1.01 | locus YNL248C, strain rpa49, hits give low values 1.06 | locus YNL322C, strain KRE1 (second series), hits give low values 1.02 | locus YNR049C, strain mso1, hits give low values 1.02 | locus YOR001W, strain rrp6, hits give low values 1.03 | locus YOR070C, strain gyp1, hits give low values 1.01 | locus YOR080W, strain dia2, hits give low values 1.02 | locus YOR083W, strain WHI5, hits give low values 1 | locus YOR106W, strain vam3, hits give low values 1 | locus YOR231W, strain MKK1, hits give low values 1.07 | locus YOR265W, strain rbl2, hits give low values 1.01 | locus YOR270C, strain vph1, hits give low values 1.06 | locus YOR290C, strain snf2, hits give low values 0.978 | locus YPL051W, strain arl3, hits give low values 1.03 | locus YPL078C, strain atp4, hits give low values 0.99 | locus YPL106C, strain sse1, hits give low values 1 | locus YPL240C, strain hsp82, hits give low values 1.02 | locus YPL256C, strain CLN2, hits give low values 1.04
